In paper PMC11006913:

Columns and labels:
Test in all cases: PBM; 200 nM protein, PBS
Settings in all cases: dsDNA, one strand shown
HESX1 [1] = target: HESX1 (Homo sapiens, UniProt Q9UBX0 95-180, R165K)
HESX1 [2] = target: HESX1 (Homo sapiens, UniProt Q9UBX0 95-180)
ALX1 [3] = target: ALX1 (Homo sapiens, UniProt Q15699 118-204, L144V)
ALX1 [4] = target: ALX1 (Homo sapiens, UniProt Q15699 118-204, L144R)
HESX1 [5] = target: HESX1 (Homo sapiens, UniProt Q9UBX0 95-180, R109Q)
ALX3 [6] = target: ALX3 (Homo sapiens, UniProt O95076 139-225, L168Q)
HESX1 [7] = target: HESX1 (Homo sapiens, UniProt Q9UBX0 95-180, P111T)
ALX3 [8] = target: ALX3 (Homo sapiens, UniProt O95076 139-225, L168V)
HESX1 [9] = target: HESX1 (Homo sapiens, UniProt Q9UBX0 95-180, F115L)
ALX1 [10] = target: ALX1 (Homo sapiens, UniProt Q15699 118-204)
MSX2 [11] = target: MSX2 (Homo sapiens, UniProt P35548 130-214, R199I)
MSX2 [12] = target: MSX2 (Homo sapiens, UniProt P35548 130-214)
MSX2 [13] = target: MSX2 (Homo sapiens, UniProt P35548 130-214, F161Y)
ALX4 [14] = target: ALX4 (Homo sapiens, UniProt Q9H161 200-286)
PRRX1 [15] = target: PRRX1 (Homo sapiens, UniProt P54821 80-166, F113S)
ALX4 [16] = target: ALX4 (Homo sapiens, UniProt Q9H161 200-286, Q225E)
PROP1 [17] = target: PROP1 (Homo sapiens, UniProt O75360 56-141)
PROP1 [18] = target: PROP1 (Homo sapiens, UniProt O75360 56-141, R99H)
PROP1 [19] = target: PROP1 (Homo sapiens, UniProt O75360 56-141, F88S)
PRRX1 [20] = target: PRRX1 (Homo sapiens, UniProt P54821 80-166)
PRRX1 (Homo sapiens, UniProt P54821 80-166), sequence (P54821 80-166): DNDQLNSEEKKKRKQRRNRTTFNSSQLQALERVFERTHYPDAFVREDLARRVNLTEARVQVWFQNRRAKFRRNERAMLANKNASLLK

HESX1 (Homo sapiens, UniProt Q9UBX0 95-180, F115L), sequence (Q9UBX0 95-180 F115L): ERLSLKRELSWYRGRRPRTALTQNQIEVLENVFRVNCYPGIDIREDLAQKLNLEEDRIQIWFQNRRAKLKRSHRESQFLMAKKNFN
ALX4 (Homo sapiens, UniProt Q9H161 200-286, Q225E), sequence (Q9H161 200-286 Q225E): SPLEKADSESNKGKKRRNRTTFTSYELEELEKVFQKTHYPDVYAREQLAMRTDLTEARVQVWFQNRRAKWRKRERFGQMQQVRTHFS
MSX2 (Homo sapiens, UniProt P35548 130-214), sequence (P35548 130-214): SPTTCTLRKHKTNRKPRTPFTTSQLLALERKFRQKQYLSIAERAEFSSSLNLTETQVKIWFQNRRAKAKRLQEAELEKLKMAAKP
ALX4 (Homo sapiens, UniProt Q9H161 200-286), sequence (Q9H161 200-286): as the sequence (Q9H161 200-286 Q225E) above, with E26Q counted along it
MSX2 (Homo sapiens, UniProt P35548 130-214, R199I), sequence (P35548 130-214 R199I): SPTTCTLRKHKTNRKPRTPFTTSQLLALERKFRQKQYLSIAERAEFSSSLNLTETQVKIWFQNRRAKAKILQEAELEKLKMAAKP
HESX1 (Homo sapiens, UniProt Q9UBX0 95-180), sequence (Q9UBX0 95-180): as the sequence (Q9UBX0 95-180 F115L) above, with L21F counted along it
HESX1 (Homo sapiens, UniProt Q9UBX0 95-180, R165K), sequence (Q9UBX0 95-180 R165K): as the sequence (Q9UBX0 95-180 F115L) above, with L21F, R71K counted along it
HESX1 (Homo sapiens, UniProt Q9UBX0 95-180, R109Q), sequence (Q9UBX0 95-180 R109Q): as the sequence (Q9UBX0 95-180 F115L) above, with R15Q, L21F counted along it
HESX1 (Homo sapiens, UniProt Q9UBX0 95-180, P111T), sequence (Q9UBX0 95-180 P111T): as the sequence (Q9UBX0 95-180 F115L) above, with P17T, L21F counted along it
MSX2 (Homo sapiens, UniProt P35548 130-214, F161Y), sequence (P35548 130-214 F161Y): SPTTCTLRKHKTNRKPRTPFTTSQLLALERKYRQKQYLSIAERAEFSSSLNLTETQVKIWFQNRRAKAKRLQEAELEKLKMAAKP
PROP1 (Homo sapiens, UniProt O75360 56-141), sequence (O75360 56-141): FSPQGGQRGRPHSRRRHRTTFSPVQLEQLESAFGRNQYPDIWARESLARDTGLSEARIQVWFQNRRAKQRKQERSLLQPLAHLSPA
ALX1 (Homo sapiens, UniProt Q15699 118-204, L144R), sequence (Q15699 118-204 L144R): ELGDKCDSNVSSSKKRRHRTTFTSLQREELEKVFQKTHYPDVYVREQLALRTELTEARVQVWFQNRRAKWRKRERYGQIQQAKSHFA
PROP1 (Homo sapiens, UniProt O75360 56-141, R99H), sequence (O75360 56-141 R99H): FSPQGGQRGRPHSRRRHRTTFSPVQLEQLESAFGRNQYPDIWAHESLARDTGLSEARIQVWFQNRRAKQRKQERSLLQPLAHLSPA
ALX1 (Homo sapiens, UniProt Q15699 118-204, L144V), sequence (Q15699 118-204 L144V): as the sequence (Q15699 118-204 L144R) above, with R27V counted along it
ALX3 (Homo sapiens, UniProt O95076 139-225, L168V), sequence (O95076 139-225 L168V): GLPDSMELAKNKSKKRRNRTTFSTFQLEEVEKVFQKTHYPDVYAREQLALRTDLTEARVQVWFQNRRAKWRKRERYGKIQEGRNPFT
PROP1 (Homo sapiens, UniProt O75360 56-141, F88S), sequence (O75360 56-141 F88S): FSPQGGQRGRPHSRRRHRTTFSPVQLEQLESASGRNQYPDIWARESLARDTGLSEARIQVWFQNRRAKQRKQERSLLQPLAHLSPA
ALX1 (Homo sapiens, UniProt Q15699 118-204), sequence (Q15699 118-204): as the sequence (Q15699 118-204 L144R) above, with R27L counted along it
ALX3 (Homo sapiens, UniProt O95076 139-225, L168Q), sequence (O95076 139-225 L168Q): as the sequence (O95076 139-225 L168V) above, with V30Q counted along it
PRRX1 (Homo sapiens, UniProt P54821 80-166, F113S), sequence (P54821 80-166 F113S): as the sequence (P54821 80-166) above, with F34S counted along it

## CCGAGCCG
HESX1 [1]
  binding signal: 6.36 upbm affinity estimate (log intensity, higher = more binding, comparable within an allelic series)
HESX1 [2]
  binding signal: 6.14 upbm affinity estimate (log intensity, higher = more binding, comparable within an allelic series)
ALX1 [3]
  binding signal: 6.19 upbm affinity estimate (log intensity, higher = more binding, comparable within an allelic series)
ALX1 [4]
  binding signal: 6.2 upbm affinity estimate (log intensity, higher = more binding, comparable within an allelic series)
HESX1 [5]
  binding signal: 6.38 upbm affinity estimate (log intensity, higher = more binding, comparable within an allelic series)
ALX3 [6]
  binding signal: 7.56 upbm affinity estimate (log intensity, higher = more binding, comparable within an allelic series)
HESX1 [7]
  binding signal: 6.22 upbm affinity estimate (log intensity, higher = more binding, comparable within an allelic series)
ALX3 [8]
  binding signal: 7.69 upbm affinity estimate (log intensity, higher = more binding, comparable within an allelic series)
HESX1 [9]
  binding signal: 6.62 upbm affinity estimate (log intensity, higher = more binding, comparable within an allelic series)
ALX1 [10]
  binding signal: 6.32 upbm affinity estimate (log intensity, higher = more binding, comparable within an allelic series)

## AGGGTCCC
HESX1 [1]
  binding signal: 6.51 upbm affinity estimate (log intensity, higher = more binding, comparable within an allelic series)
HESX1 [2]
  binding signal: 6.48 upbm affinity estimate (log intensity, higher = more binding, comparable within an allelic series)
HESX1 [5]
  binding signal: 6.45 upbm affinity estimate (log intensity, higher = more binding, comparable within an allelic series)
HESX1 [7]
  binding signal: 6.51 upbm affinity estimate (log intensity, higher = more binding, comparable within an allelic series)
HESX1 [9]
  binding signal: 6.53 upbm affinity estimate (log intensity, higher = more binding, comparable within an allelic series)

## CAGGCGCC
HESX1 [1]
  binding signal: 6.55 upbm affinity estimate (log intensity, higher = more binding, comparable within an allelic series)
HESX1 [2]
  binding signal: 6.51 upbm affinity estimate (log intensity, higher = more binding, comparable within an allelic series)
HESX1 [5]
  binding signal: 6.57 upbm affinity estimate (log intensity, higher = more binding, comparable within an allelic series)
HESX1 [7]
  binding signal: 6.52 upbm affinity estimate (log intensity, higher = more binding, comparable within an allelic series)
HESX1 [9]
  binding signal: 6.58 upbm affinity estimate (log intensity, higher = more binding, comparable within an allelic series)

## GCAATTAC
HESX1 [1]
  binding signal: 11.4 upbm affinity estimate (log intensity, higher = more binding, comparable within an allelic series)
HESX1 [2]
  binding signal: 11.5 upbm affinity estimate (log intensity, higher = more binding, comparable within an allelic series)
MSX2 [11]
  binding signal: 12.5 upbm affinity estimate (log intensity, higher = more binding, comparable within an allelic series)
MSX2 [12]
  binding signal: 13.7 upbm affinity estimate (log intensity, higher = more binding, comparable within an allelic series)
HESX1 [5]
  binding signal: 8.2 upbm affinity estimate (log intensity, higher = more binding, comparable within an allelic series)
HESX1 [7]
  binding signal: 9.93 upbm affinity estimate (log intensity, higher = more binding, comparable within an allelic series)
MSX2 [13]
  binding signal: 13.4 upbm affinity estimate (log intensity, higher = more binding, comparable within an allelic series)
HESX1 [9]
  binding signal: 7.19 upbm affinity estimate (log intensity, higher = more binding, comparable within an allelic series)

## AATTATTA
HESX1 [1]
  binding signal: 11.5 upbm affinity estimate (log intensity, higher = more binding, comparable within an allelic series)
ALX4 [14]
  binding signal: 13.5 upbm affinity estimate (log intensity, higher = more binding, comparable within an allelic series)
PRRX1 [15]
  binding signal: 11.3 upbm affinity estimate (log intensity, higher = more binding, comparable within an allelic series)
ALX4 [16]
  binding signal: 12.8 upbm affinity estimate (log intensity, higher = more binding, comparable within an allelic series)
HESX1 [2]
  binding signal: 11.7 upbm affinity estimate (log intensity, higher = more binding, comparable within an allelic series)
MSX2 [11]
  binding signal: 12.3 upbm affinity estimate (log intensity, higher = more binding, comparable within an allelic series)
ALX1 [3]
  binding signal: 11.4 upbm affinity estimate (log intensity, higher = more binding, comparable within an allelic series)
ALX1 [4]
  binding signal: 11.2 upbm affinity estimate (log intensity, higher = more binding, comparable within an allelic series)
MSX2 [12]
  binding signal: 13.4 upbm affinity estimate (log intensity, higher = more binding, comparable within an allelic series)
PROP1 [17]
  binding signal: 11 upbm affinity estimate (log intensity, higher = more binding, comparable within an allelic series)
HESX1 [5]
  binding signal: 8.87 upbm affinity estimate (log intensity, higher = more binding, comparable within an allelic series)
PROP1 [18]
  binding signal: 10.8 upbm affinity estimate (log intensity, higher = more binding, comparable within an allelic series)
ALX3 [6]
  binding signal: 10.4 upbm affinity estimate (log intensity, higher = more binding, comparable within an allelic series)
HESX1 [7]
  binding signal: 10.3 upbm affinity estimate (log intensity, higher = more binding, comparable within an allelic series)
ALX3 [8]
  binding signal: 9.98 upbm affinity estimate (log intensity, higher = more binding, comparable within an allelic series)
PROP1 [19]
  binding signal: 7.79 upbm affinity estimate (log intensity, higher = more binding, comparable within an allelic series)
MSX2 [13]
  binding signal: 13.1 upbm affinity estimate (log intensity, higher = more binding, comparable within an allelic series)
HESX1 [9]
  binding signal: 8 upbm affinity estimate (log intensity, higher = more binding, comparable within an allelic series)
ALX1 [10]
  binding signal: 12 upbm affinity estimate (log intensity, higher = more binding, comparable within an allelic series)
PRRX1 [20]
  binding signal: 13.4 upbm affinity estimate (log intensity, higher = more binding, comparable within an allelic series)

## AGGGTATA
HESX1 [1]
  binding signal: 7.35 upbm affinity estimate (log intensity, higher = more binding, comparable within an allelic series)
HESX1 [2]
  binding signal: 7.42 upbm affinity estimate (log intensity, higher = more binding, comparable within an allelic series)

## AGGTACCT
HESX1 [1]
  binding signal: 6.5 upbm affinity estimate (log intensity, higher = more binding, comparable within an allelic series)
ALX4 [14]
  binding signal: 8.17 upbm affinity estimate (log intensity, higher = more binding, comparable within an allelic series)
ALX4 [16]
  binding signal: 8.34 upbm affinity estimate (log intensity, higher = more binding, comparable within an allelic series)
HESX1 [2]
  binding signal: 6.5 upbm affinity estimate (log intensity, higher = more binding, comparable within an allelic series)
HESX1 [5]
  binding signal: 6.6 upbm affinity estimate (log intensity, higher = more binding, comparable within an allelic series)
HESX1 [7]
  binding signal: 6.54 upbm affinity estimate (log intensity, higher = more binding, comparable within an allelic series)
HESX1 [9]
  binding signal: 6.63 upbm affinity estimate (log intensity, higher = more binding, comparable within an allelic series)

## CCATAATA
HESX1 [1]
  binding signal: 8.68 upbm affinity estimate (log intensity, higher = more binding, comparable within an allelic series)
HESX1 [2]
  binding signal: 8.79 upbm affinity estimate (log intensity, higher = more binding, comparable within an allelic series)

## AATGTAAG
HESX1 [1]
  binding signal: 7.66 upbm affinity estimate (log intensity, higher = more binding, comparable within an allelic series)
HESX1 [2]
  binding signal: 7.68 upbm affinity estimate (log intensity, higher = more binding, comparable within an allelic series)

## CCGAGGCC
HESX1 [1]
  binding signal: 6.48 upbm affinity estimate (log intensity, higher = more binding, comparable within an allelic series)
HESX1 [2]
  binding signal: 6.46 upbm affinity estimate (log intensity, higher = more binding, comparable within an allelic series)
PROP1 [17]
  binding signal: 6.73 upbm affinity estimate (log intensity, higher = more binding, comparable within an allelic series)
HESX1 [5]
  binding signal: 6.41 upbm affinity estimate (log intensity, higher = more binding, comparable within an allelic series)
PROP1 [18]
  binding signal: 6.78 upbm affinity estimate (log intensity, higher = more binding, comparable within an allelic series)
HESX1 [7]
  binding signal: 6.44 upbm affinity estimate (log intensity, higher = more binding, comparable within an allelic series)
PROP1 [19]
  binding signal: 6.47 upbm affinity estimate (log intensity, higher = more binding, comparable within an allelic series)
HESX1 [9]
  binding signal: 6.42 upbm affinity estimate (log intensity, higher = more binding, comparable within an allelic series)

## AAGCTGGC
HESX1 [1]
  binding signal: 6.31 upbm affinity estimate (log intensity, higher = more binding, comparable within an allelic series)
HESX1 [2]
  binding signal: 6.21 upbm affinity estimate (log intensity, higher = more binding, comparable within an allelic series)
HESX1 [5]
  binding signal: 6.45 upbm affinity estimate (log intensity, higher = more binding, comparable within an allelic series)
HESX1 [7]
  binding signal: 6.39 upbm affinity estimate (log intensity, higher = more binding, comparable within an allelic series)
HESX1 [9]
  binding signal: 6.51 upbm affinity estimate (log intensity, higher = more binding, comparable within an allelic series)

## CGCGCGAG
HESX1 [1]
  binding signal: 6.55 upbm affinity estimate (log intensity, higher = more binding, comparable within an allelic series)
ALX4 [14]
  binding signal: 8.39 upbm affinity estimate (log intensity, higher = more binding, comparable within an allelic series)
ALX4 [16]
  binding signal: 8.37 upbm affinity estimate (log intensity, higher = more binding, comparable within an allelic series)
HESX1 [2]
  binding signal: 6.52 upbm affinity estimate (log intensity, higher = more binding, comparable within an allelic series)
HESX1 [5]
  binding signal: 6.5 upbm affinity estimate (log intensity, higher = more binding, comparable within an allelic series)
HESX1 [7]
  binding signal: 6.55 upbm affinity estimate (log intensity, higher = more binding, comparable within an allelic series)
HESX1 [9]
  binding signal: 6.44 upbm affinity estimate (log intensity, higher = more binding, comparable within an allelic series)

## TAAATTCA
HESX1 [1]
  binding signal: 7.34 upbm affinity estimate (log intensity, higher = more binding, comparable within an allelic series)
HESX1 [2]
  binding signal: 7.46 upbm affinity estimate (log intensity, higher = more binding, comparable within an allelic series)

## AGAGGCAC
HESX1 [1]
  binding signal: 6.29 upbm affinity estimate (log intensity, higher = more binding, comparable within an allelic series)
ALX4 [14]
  binding signal: 8.1 upbm affinity estimate (log intensity, higher = more binding, comparable within an allelic series)
ALX4 [16]
  binding signal: 8.02 upbm affinity estimate (log intensity, higher = more binding, comparable within an allelic series)
HESX1 [2]
  binding signal: 6.48 upbm affinity estimate (log intensity, higher = more binding, comparable within an allelic series)
HESX1 [5]
  binding signal: 6.44 upbm affinity estimate (log intensity, higher = more binding, comparable within an allelic series)
HESX1 [7]
  binding signal: 6.5 upbm affinity estimate (log intensity, higher = more binding, comparable within an allelic series)
HESX1 [9]
  binding signal: 6.64 upbm affinity estimate (log intensity, higher = more binding, comparable within an allelic series)

## GAACCCCC
HESX1 [1]
  binding signal: 6.29 upbm affinity estimate (log intensity, higher = more binding, comparable within an allelic series)
HESX1 [2]
  binding signal: 6.26 upbm affinity estimate (log intensity, higher = more binding, comparable within an allelic series)
MSX2 [11]
  binding signal: 9.43 upbm affinity estimate (log intensity, higher = more binding, comparable within an allelic series)
MSX2 [12]
  binding signal: 9.41 upbm affinity estimate (log intensity, higher = more binding, comparable within an allelic series)
HESX1 [5]
  binding signal: 6.37 upbm affinity estimate (log intensity, higher = more binding, comparable within an allelic series)
HESX1 [7]
  binding signal: 6.38 upbm affinity estimate (log intensity, higher = more binding, comparable within an allelic series)
MSX2 [13]
  binding signal: 9.53 upbm affinity estimate (log intensity, higher = more binding, comparable within an allelic series)
HESX1 [9]
  binding signal: 6.35 upbm affinity estimate (log intensity, higher = more binding, comparable within an allelic series)
